Laboratory results as given in PubChem BioAssay (NCATS).
Inconclusive results are not listed. A call without a number means that no potency is given here. The source made the active and inactive calls. Unless noted, calls follow the shape of the full dose curve.

Tests used:
[1] = Primary qHTS for Vero E6 cytotoxicity: counterscreen for inhibitors of SARS-S pseudo-typed particle cell entry (AID 1479150)
[2] = Cytotoxicity counterscreen for inhibitors of SARS-CoV-2 cell entry (AID 1645845); also: nearly all actives have a fitted effect of over 50% in size
Method in brief: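 ATP-content luminescence (ATPLite 1step, 15 min RT) read after 48 h compound exposure of Expi293F cells stably expressing human ACE2; normalized to cells-only wells and media-only wells.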

[3] = Primary qHTS for inhibitors of La Crosse Virus (LACV) - induced cell death in SH-SY5Y cells (AID 1508616; active = well fitted curve in the direction sought with a large enough effect; an effect the other way counts as inactive or inconclusive;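 also: top concentration of the series differs between compounds; higher means more rescue of cells from virus-induced death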)
Method in brief: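 Screening measures cell viability in LACV-infected SH-SY5Y cultures. Compound was added before virus (0.01 MOI), and ATP was detected by luminescence 6 days later.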

[4] = target: Calcium and integrin-binding protein 1 (Homo sapiens) (UniProt Q99828); assay: Validation qHTS for Identification of Calcium Integrin Binding protein 1 (CIB1) Competitor (AID 1508618; active = well fitted curve in the direction sought with a large enough effect; an effect the other way counts as inactive or inconclusive)
Sequence of Calcium and integrin-binding protein 1 (Homo sapiens) (Q99828 whole entry, looked up): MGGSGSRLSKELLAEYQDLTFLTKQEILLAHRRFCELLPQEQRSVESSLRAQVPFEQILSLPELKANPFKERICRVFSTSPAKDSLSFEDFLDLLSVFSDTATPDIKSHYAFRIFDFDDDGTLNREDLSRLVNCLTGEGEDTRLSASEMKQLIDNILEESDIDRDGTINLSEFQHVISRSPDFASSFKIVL
Method in brief: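 Displacement of FITC-alphaIIb peptide (100 nM) from CIB1-GST (1 uM) is monitored by polarization in quantitative HTS format; buffer carries 5 mM CaCl2 and 125 mM NaCl at pH 7.4, incubations are at room temperature.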

[5] = target: Calcium and integrin-binding protein 1 (Homo sapiens) (UniProt Q99828); assay: Primary qHTS for Identification of Calcium Integrin Binding Protein 1 (CIB1) Competitor (AID 1508620; active = well fitted curve in the direction sought with a large enough effect; an effect the other way counts as inactive or inconclusive;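 also: GST tagged CIB1 binding a fluorescein labelled alphaIIb integrin peptide tracer; top concentration of the series differs between compounds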)
Method in brief: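 CIB1-GST (1 uM final) and compound incubated 15 min at room temperature before adding FITC-alphaIIb peptide tracer (100 nM final). Competition for binding read by fluorescence polarization (ex 480, em 540) after another 15 min at room temperature.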

[6] = Primary qHTS for small molecule stabilizers of the endoplasmic reticulum resident proteome: Secreted ER Calcium Modulated Protein (SERCaMP) assay (AID 1508630; active = well fitted curve in the direction sought with a large enough effect; an effect the other way counts as inactive or inconclusive)
Method in brief: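 The SH-SY5Y reporter protocol was run at 3 concentrations up to 38.3 uM (primary) or 11 concentrations (follow-up): 16 h compound, 100 nM thapsigargin for 4 h, then extracellular luciferase luminescence.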

[7] = target: Cytochrome P450 2D6 (Homo sapiens) (UniProt P10635); assay: Cytochrome P450 family 2 subfamily D member 6 (CYP2D6) small molecule antagonists: luciferase biochemical (cell-free) qHTS assay (AID 1645840; active = well fitted curve in the direction sought with a large enough effect in the repeat runs; an effect the other way counts as inactive or inconclusive; also: nearly all actives have a fitted effect of over 55% in size; also: potency is read from the fitted curve at half-maximal effect)
Sequence of Cytochrome P450 2D6 (Homo sapiens) (P10635 whole entry, looked up): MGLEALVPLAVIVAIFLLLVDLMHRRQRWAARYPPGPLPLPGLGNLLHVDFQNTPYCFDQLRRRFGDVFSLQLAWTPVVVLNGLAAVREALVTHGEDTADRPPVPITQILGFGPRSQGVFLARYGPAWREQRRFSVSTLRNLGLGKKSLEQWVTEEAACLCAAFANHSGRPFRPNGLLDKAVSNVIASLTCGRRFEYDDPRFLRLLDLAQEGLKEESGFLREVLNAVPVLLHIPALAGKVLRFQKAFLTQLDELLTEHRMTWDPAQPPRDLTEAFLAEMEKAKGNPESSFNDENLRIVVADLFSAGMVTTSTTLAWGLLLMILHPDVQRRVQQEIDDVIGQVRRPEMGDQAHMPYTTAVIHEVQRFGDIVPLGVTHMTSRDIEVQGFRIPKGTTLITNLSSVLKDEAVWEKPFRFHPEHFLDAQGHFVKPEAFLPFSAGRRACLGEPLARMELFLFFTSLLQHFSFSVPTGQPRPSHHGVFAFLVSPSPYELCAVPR
Method in brief: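 P450-Glo CYP2D6 system: proluciferin substrate converted by enzyme to luciferin, read by luminescence proportional to activity. Enzyme-substrate mix with compound 10 min at room temperature, then NADPH regeneration 1 h before detection reagent.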

[8] = target: Cytochrome P450 2C9 (Homo sapiens) (UniProt P11712); assay: Cytochrome P450 family 2 subfamily C member 9 (CYP2C9) small molecule antagonists: luciferase biochemical (cell-free) qHTS assay (AID 1645842; active = well fitted curve in the direction sought with a large enough effect in the repeat runs; an effect the other way counts as inactive or inconclusive; also: nearly all actives have a fitted effect of over 55% in size; also: potency is read from the fitted curve at half-maximal effect)
Sequence of Cytochrome P450 2C9 (Homo sapiens) (P11712 whole entry, looked up): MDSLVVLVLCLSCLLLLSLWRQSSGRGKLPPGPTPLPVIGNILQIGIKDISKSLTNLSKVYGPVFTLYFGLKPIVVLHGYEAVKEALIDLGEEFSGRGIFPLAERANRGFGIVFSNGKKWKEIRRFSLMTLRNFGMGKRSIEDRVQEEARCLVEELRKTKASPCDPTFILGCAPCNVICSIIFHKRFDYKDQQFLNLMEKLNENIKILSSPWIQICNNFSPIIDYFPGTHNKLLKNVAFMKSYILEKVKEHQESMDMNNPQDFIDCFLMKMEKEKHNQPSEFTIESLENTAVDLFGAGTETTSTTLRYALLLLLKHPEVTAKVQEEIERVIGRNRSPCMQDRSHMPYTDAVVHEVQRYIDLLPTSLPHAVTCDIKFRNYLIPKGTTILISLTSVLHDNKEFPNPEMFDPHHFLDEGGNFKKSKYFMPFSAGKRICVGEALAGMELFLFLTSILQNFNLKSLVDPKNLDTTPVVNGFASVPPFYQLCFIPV
Method in brief: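 P450-Glo CYP2C9 system: proluciferin substrate with enzyme in mix containing 0.4% BSA, 10 min at room temperature, then NADPH regeneration solution added and incubated 1 h at 37C. Detection reagent stopped reaction; luminescence read after 20 min as RLU.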

[9] = A High-Content qHTS Against Drug Library for the Identification of Small Molecules that Inhibit DYT1 Early Onset Primary Dystonia-Associated Cell Pathology (AID 1645839)
Method in brief: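 High-content imaging quantified EGFP-TorsinA mislocalization in HEK293-derived cells inducibly expressing DYT1 mutant torsinA, after 48 h exposure to compound given together with tetracycline induction. Cell count served as a toxicity channel alongside %pathology.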

[10] = Confirmatory qHTS to identify inhibitors of SARS-CoV-2 cell entry (AID 1645844); also: potency is read from the fitted curve at half-maximal effect; nearly all actives have a fitted effect of over 45% in size
Method in brief: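 Luminescence entry read-out after 48 h: spike-pseudotyped MLV particles (Wuhan-Hu-1, 19-aa C-terminal truncation) added to compound-pretreated (1 h) HEK293-ACE2 cells; Data were normalised to bald PP and spike PP wells.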

[11] = VSVG counterscreen qHTS to identify inhibitors of SARS-CoV-2 cell entry (AID 1645847); also: potency is read from the fitted curve at half-maximal effect; nearly all actives have a fitted effect of over 65% in size
Method in brief: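 Entry of VSV-G pseudotyped particles into human ACE2-expressing HEK293 cells was measured by luciferase luminescence 48 h after infection, with compound added 1 h beforehand.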

[12] = Primary qHTS to identify inhibitors of SARS-CoV-2 cell entry (AID 1645846); details: activity change, negative = inhibition: at 57.1 µM (top of the series) unless noted; also: nearly all actives have a fitted effect of over 45% in size
Method in brief: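 Using luciferase-reporting pseudoviruses carrying Wuhan-Hu-1 spike, the screen tracks entry into stably ACE2-expressing cells over 48 hr. Activity is expressed relative to spike particles versus particles lacking any fusion protein.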

[13] = Confirmatory qHTS for VERO E6 Cytotoxicity Assay: Counterscreen for SARS-CoV-2 CPE Assay (AID 1508605); also: nearly all actives have a fitted effect of over 60% in size

Compound: OCCOCCN1CCN(C(c2ccccc2)c2ccc(Cl)cc2)CC1 (configuration not stated)
- Potency [1]: inactive
- Potency [2]: inactive

Compound: CCN(CC)CCOC(=O)C1(C2CCCCC2)CCCCC1
- Potency [1]: inactive
- Potency [2]: inactive

Compound: O=c1[nH]c2ccccc2n1C1CCN(CCCC(c2ccc(F)cc2)c2ccc(F)cc2)CC1
- Potency [1]: inactive
- Potency [3]: inactive
- Potency [4]: inactive
- Potency [5]: inactive
- outcome [6]: inactive

Compound: Clc1ccc(CCC(Cn2ccnc2)Sc2c(Cl)cccc2Cl)cc1 (configuration not stated)
- Potency [1]: inactive
- Potency [3]: inactive
- outcome [6]: inactive
- Potency [7]: 0.55 µM (active)
- Potency [8]: 0.0123 µM (active)

Compound: C#C[C@]1(O)CC[C@H]2[C@@H]3CCC4=Cc5oncc5C[C@]4(C)[C@H]3CC[C@@]21C
- Potency [1]: inactive
- Potency [2]: inactive

Compound: CCc1ccc(CCOc2ccc(CC3SC(=O)NC3=O)cc2)nc1 (configuration not stated)
- Potency [1]: inactive
- Potency [2]: inactive

Compound: Cn1c(CCCC(=O)O)nc2cc(N(CCCl)CCCl)ccc21
- Potency [1]: inactive
- Potency [3]: inactive
- Potency [4]: inactive
- Potency [5]: inactive
- outcome [6]: inactive
- Potency [9]: inactive
- Potency [7]: inactive
- Potency [8]: inactive
- Potency [2]: inactive

Compound: Nc1ncn([C@@H]2O[C@H](CO)[C@@H](O)[C@H]2O)c(=O)n1
- Potency [1]: inactive
- Potency [10]: 17.1 µM (active)
- Potency [11]: 19.2 µM (active)

Compound: Cc1ccc(-n2[nH]c(C)c(N=Nc3cccc(-c4cccc(C(=O)O)c4)c3O)c2=O)cc1C
- Potency [1]: inactive
- Potency [2]: inactive

Compound: COC(=O)C1=C(C)NC(C)=C(C(=O)OCC(C)C)C1c1ccccc1[N+](=O)[O-] (configuration not stated)
- Potency [1]: inactive
- Potency [10]: 6.07 µM (active)
- activity change, negative = inhibition [12]: -96.9%
- Potency [11]: 5.41 µM (active)

Compound: CN1CCN(C2=Nc3ccccc3Oc3ccc(Cl)cc32)CC1
- Potency [1]: inactive
- Potency [2]: inactive

Compound: CN(C)CC/C=C1\c2ccccc2COc2ccccc21
- Potency [1]: inactive
- Potency [2]: inactive

Compound: CCCCNc1ccc(C(=O)OCCOCCOCCOCCOCCOCCOCCOCCOCCOC)cc1
- Potency [1]: inactive
- Potency [10]: 15.2 µM (active)
- Potency [11]: 21.5 µM (active)

Compound: CN1CCN(C(c2ccccc2)c2ccccc2)CC1
- Potency [1]: inactive
- Potency [2]: inactive

Compound: CN1CCC(=C2c3ccccc3C=Cc3ccccc32)CC1
- Potency [1]: inactive
- Potency [13]: inactive
- Potency [10]: 8.57 µM (active)
- Potency [2]: inactive
- activity change, negative = inhibition [12]: -24.8%
- Potency [11]: 0.192 µM (active)

Compound: Cc1ccc(S(=O)(=O)N[C@@H](CCCCN)C(=O)CCl)cc1
- Potency [3]: inactive
- Potency [4]: inactive
- Potency [5]: inactive
- outcome [6]: inactive
- Potency [9]: inactive
- Potency [7]: 17.2 µM (active)
